According to PubChem BioAssay (NCI):
Compounds without any hit were thinned out: in the full panel of roughly 83,000, 20% have a hit.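 Testing used 96-well plates and a 48-hour single-concentration exposure. Example: -40 means 40% of the starting cells died.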 The source made the active and inactive calls. How the source made its calls: active means growth percent below 10; inactive means the rest.

Legend:
Assay in all cases: NCI-60 one-dose screen, 48 h (100 = growth as untreated, 0 = no growth, -100 = all killed)
Settings in all cases: 10 µM unless noted
SR leukemia = system: SR leukemia
RPMI-8226 leukemia = system: RPMI-8226 leukemia
OVCAR-8 ovarian = system: OVCAR-8 ovarian
OVCAR-5 ovarian = system: OVCAR-5 ovarian
SK-OV-3 ovarian = system: SK-OV-3 ovarian
IGROV1 ovarian = system: IGROV1 ovarian
OVCAR-3 ovarian = system: OVCAR-3 ovarian
HS 578T breast = system: HS 578T breast
NCI/ADR-RES ovarian = system: NCI/ADR-RES ovarian
OVCAR-4 ovarian = system: OVCAR-4 ovarian

Measured: growth

O=C(NC(Cc1nnc2n(Cc3ccccc3)c(=O)c3c4c(sc3n12)CCCC4)c1ccccc1)c1ccccc1 (stereo unspecified)
inactive: SR leukemia 104% | RPMI-8226 leukemia 123% | OVCAR-8 ovarian 77.1% | OVCAR-5 ovarian 86.7% | SK-OV-3 ovarian 110% | IGROV1 ovarian 54.9% | OVCAR-3 ovarian 107% | HS 578T breast 101% | NCI/ADR-RES ovarian 87.9%

CN(C)CCCNC(=O)c1cncnc1Nc1ccc(OCc2cccc(F)c2)c(Cl)c1
active: SR leukemia -48.5% | RPMI-8226 leukemia -14.6% | OVCAR-8 ovarian 1.06% | SK-OV-3 ovarian -24% | IGROV1 ovarian 1.4% | OVCAR-3 ovarian 6.33% | HS 578T breast -30%
inactive: OVCAR-5 ovarian 36.1% | NCI/ADR-RES ovarian 43.3%

O=C(Cn1nnc2ccccc21)N/N=C/c1c[nH]c2ccccc12
inactive: SR leukemia 18.3% | RPMI-8226 leukemia 45% | OVCAR-8 ovarian 44.8% | OVCAR-5 ovarian 71.9% | OVCAR-4 ovarian 82% | SK-OV-3 ovarian 65.7% | IGROV1 ovarian 54.1% | HS 578T breast 57.5% | NCI/ADR-RES ovarian 47.6%

O=C(NNC(=O)c1nc2cc(F)ccc2n2cccc12)c1cnccn1
inactive: SR leukemia 21.4% | RPMI-8226 leukemia 41.3% | OVCAR-8 ovarian 24.2% | OVCAR-5 ovarian 68.3% | OVCAR-4 ovarian 28.4% | SK-OV-3 ovarian 42.1% | IGROV1 ovarian 35.6% | HS 578T breast 67.8% | NCI/ADR-RES ovarian 20.8%

CCOc1cccc(/C=N/NC(=O)c2cccc(Nc3ccnc(C(F)(F)F)c3)c2)c1O
inactive: SR leukemia 41.4% | RPMI-8226 leukemia 27.3% | OVCAR-8 ovarian 24.4% | OVCAR-5 ovarian 40.9% | SK-OV-3 ovarian 30.2% | IGROV1 ovarian 24.2% | OVCAR-3 ovarian 43.2% | HS 578T breast 43.7% | NCI/ADR-RES ovarian 37.6%

Cc1c(CN)cc(-c2ccc(Cl)cc2)n1-c1ccccc1
inactive: SR leukemia 77.5% | RPMI-8226 leukemia 66.7% | OVCAR-8 ovarian 74.8% | OVCAR-5 ovarian 80.9% | OVCAR-4 ovarian 40.3% | SK-OV-3 ovarian 85.4% | IGROV1 ovarian 48.1% | HS 578T breast 87.9% | NCI/ADR-RES ovarian 88.1%

O=[N+]([O-])c1ccc(-c2cn3nc(-c4c[nH]c5ccccc45)sc3n2)cc1
inactive: SR leukemia 92.2% | RPMI-8226 leukemia 93.1% | OVCAR-8 ovarian 104% | OVCAR-5 ovarian 96.9% | OVCAR-4 ovarian 88% | SK-OV-3 ovarian 88.3% | IGROV1 ovarian 89% | HS 578T breast 99.9% | NCI/ADR-RES ovarian 99.3%

Nc1nc2c(c3ncccc13)C(c1cccc(Cl)c1)Cc1ncccc1-2 (stereo unspecified)
active: SR leukemia 8.92% | OVCAR-3 ovarian 0.176%
inactive: RPMI-8226 leukemia 32.4% | OVCAR-8 ovarian 23.8% | OVCAR-5 ovarian 44.7% | SK-OV-3 ovarian 14.1% | IGROV1 ovarian 50.5% | HS 578T breast 31.1% | NCI/ADR-RES ovarian 18.7%

Cc1ccc(-c2csc(N(C(=O)N3CCN(c4cc5c(cc4F)c(=O)c(C(=O)O)cn5C4CC4)CC3)c3ccccc3)n2)cc1
active: OVCAR-3 ovarian 7.88% | NCI/ADR-RES ovarian 6.88%
inactive: SR leukemia 20.2% | RPMI-8226 leukemia 17.6% | OVCAR-8 ovarian 15.6% | OVCAR-5 ovarian 13.2% | SK-OV-3 ovarian 28.2% | IGROV1 ovarian 12.5% | HS 578T breast 33.5%

CC1(C)CC[C@]23CC[C@]4(C)[C@H](CC[C@@H]5[C@@]6(C)C/C(=C/c7ccncc7)C(=O)C(C)(C)[C@@H]6CC[C@]54C)[C@H]2[C@H]1OC3
inactive: SR leukemia 56.5% | RPMI-8226 leukemia 50% | OVCAR-8 ovarian 75.1% | OVCAR-5 ovarian 89.8% | OVCAR-4 ovarian 92.2% | SK-OV-3 ovarian 94.7% | IGROV1 ovarian 80.5% | HS 578T breast 84.9% | NCI/ADR-RES ovarian 97.8%

Fc1ccc2[nH]cc(-c3nc(-c4c[nH]c5ccncc45)cs3)c2c1
inactive: OVCAR-5 ovarian 24.3% | SK-OV-3 ovarian 63.1% | NCI/ADR-RES ovarian 16.9%
active: SR leukemia -6.91% | RPMI-8226 leukemia -24.2% | OVCAR-8 ovarian -41.5% | OVCAR-4 ovarian -0.149% | IGROV1 ovarian -43.2% | HS 578T breast -38.3%

COc1cccc(/C=C/C(=O)c2cc3c(N)c(C(=O)Nc4cccc5ccccc45)sc3nc2C)c1
inactive: SR leukemia 12.5% | OVCAR-5 ovarian 15.8% | OVCAR-4 ovarian 56.8% | SK-OV-3 ovarian 56.2% | HS 578T breast 15%
active: RPMI-8226 leukemia -18.9% | OVCAR-8 ovarian 3.72% | IGROV1 ovarian -3.98% | NCI/ADR-RES ovarian 4.18%

CCN(CC)CCN1C(=O)c2c(c(C)c3c(oc4ccc(OC)cc43)c2C)C1=O
inactive: SR leukemia 110% | RPMI-8226 leukemia 92.5% | OVCAR-8 ovarian 79.9% | OVCAR-5 ovarian 88.9% | SK-OV-3 ovarian 111% | IGROV1 ovarian 87.2% | OVCAR-3 ovarian 115% | HS 578T breast 101% | NCI/ADR-RES ovarian 82.6%

CC1(C)C(N)=Nc2cc(OCCCN3Cc4ccccc4C3)c(OCC3CC3)cc21
inactive: SR leukemia 32.4% | RPMI-8226 leukemia 44.3% | OVCAR-8 ovarian 76.8% | OVCAR-5 ovarian 83.2% | OVCAR-4 ovarian 91.4% | SK-OV-3 ovarian 75% | IGROV1 ovarian 80.2% | HS 578T breast 71.7% | NCI/ADR-RES ovarian 92.9%

O=C(O)COc1ccc(Cl)c(Cl)c1
inactive: SR leukemia 93.7% | RPMI-8226 leukemia 101% | OVCAR-8 ovarian 105% | OVCAR-5 ovarian 106% | OVCAR-4 ovarian 113% | SK-OV-3 ovarian 105% | IGROV1 ovarian 107% | HS 578T breast 123% | NCI/ADR-RES ovarian 106%

CCN1CCN(c2cc(C)nc(N(CCNc3ccnc4cc(Cl)ccc34)Cc3ccc4c(c3)OCO4)n2)CC1
active: SR leukemia -44.9% | RPMI-8226 leukemia -19.3% | OVCAR-8 ovarian 3.09% | SK-OV-3 ovarian -16.2% | NCI/ADR-RES ovarian -13.9%
inactive: OVCAR-5 ovarian 40.5% | OVCAR-4 ovarian 19.8% | IGROV1 ovarian 10.2% | HS 578T breast 30%

Cc1ccc(-c2nc3nc(-c4ccccc4)nc(N4CCCN(S(C)(=O)=O)CC4)c3o2)cc1
inactive: SR leukemia 30.8% | RPMI-8226 leukemia 92.5% | OVCAR-8 ovarian 50.7% | OVCAR-5 ovarian 92.5% | SK-OV-3 ovarian 81.3% | IGROV1 ovarian 75.7% | OVCAR-3 ovarian 83.4% | HS 578T breast 86.5% | NCI/ADR-RES ovarian 56.2%

Cc1c(Cl)cccc1C(=O)Nc1nc2c(s1)CN(C(=O)c1ccc(C(F)(F)F)cc1)CC2
inactive: SR leukemia 21.3% | RPMI-8226 leukemia 10.6% | OVCAR-8 ovarian 10.1% | OVCAR-5 ovarian 57.5% | SK-OV-3 ovarian 36.4% | IGROV1 ovarian 17.9% | HS 578T breast 26.8%
active: OVCAR-3 ovarian 0.113% | NCI/ADR-RES ovarian 5.22%

NC1(CO)COC(c2ccccc2)OC1 (stereo unspecified)
inactive: SR leukemia 83.5% | RPMI-8226 leukemia 108% | OVCAR-8 ovarian 103% | OVCAR-5 ovarian 94.9% | OVCAR-4 ovarian 130% | SK-OV-3 ovarian 101% | IGROV1 ovarian 104% | HS 578T breast 106% | NCI/ADR-RES ovarian 113%

O=[N+]([O-])c1cc(NS(=O)(=O)c2ccccc2)ccc1NS(=O)(=O)c1ccccc1
inactive: SR leukemia 128% | RPMI-8226 leukemia 109% | OVCAR-8 ovarian 93% | OVCAR-5 ovarian 106% | SK-OV-3 ovarian 102% | IGROV1 ovarian 119% | OVCAR-3 ovarian 111% | HS 578T breast 98.5% | NCI/ADR-RES ovarian 105%

COc1ccc(C(=O)Cn2c(C(=O)c3ccc(OC)cc3)nc3ccccc32)cc1
active: RPMI-8226 leukemia -7.09% | HS 578T breast -12% | NCI/ADR-RES ovarian -24.1%
inactive: SR leukemia 16.4% | OVCAR-8 ovarian 31.3% | OVCAR-5 ovarian 56.9% | OVCAR-4 ovarian 47.6% | SK-OV-3 ovarian 67.1% | IGROV1 ovarian 26.9%

O=C(CCCCCNC(=O)c1cc(=O)c(O)co1)Nc1ccccc1
inactive: SR leukemia 101% | RPMI-8226 leukemia 95.7% | OVCAR-8 ovarian 104% | OVCAR-5 ovarian 102% | OVCAR-4 ovarian 110% | SK-OV-3 ovarian 118% | IGROV1 ovarian 106% | HS 578T breast 108% | NCI/ADR-RES ovarian 102%

C#CCOc1cccc(-c2ncnc3cc(NC(=O)C=C)ccc23)c1
active: SR leukemia 5.05%
inactive: RPMI-8226 leukemia 21.1% | OVCAR-8 ovarian 38.3% | OVCAR-5 ovarian 38.5% | SK-OV-3 ovarian 79.9% | IGROV1 ovarian 33.5% | OVCAR-3 ovarian 28.6% | HS 578T breast 24.6%

O=C(Cc1ccccc1)Nc1cccc(N=Cc2ccccc2O)c1
inactive: SR leukemia 117% | RPMI-8226 leukemia 113% | OVCAR-8 ovarian 98% | OVCAR-5 ovarian 114% | OVCAR-4 ovarian 102% | SK-OV-3 ovarian 106% | IGROV1 ovarian 111% | HS 578T breast 108% | NCI/ADR-RES ovarian 105%

CN1CCN(Cc2ccc(NC(=O)c3cncc(C#Cc4cnc5ccc(Cl)nn45)c3)cc2C(F)(F)F)CC1
inactive: SK-OV-3 ovarian 12.3%
active: SR leukemia -2.72% | RPMI-8226 leukemia -25.6% | OVCAR-8 ovarian 8.97% | OVCAR-5 ovarian -4.08% | OVCAR-4 ovarian -4.08% | IGROV1 ovarian 1.12% | HS 578T breast -14.6% | NCI/ADR-RES ovarian 2.61%

Clc1c(Cl)[n+](Cc2ccc3ccccc3c2)cn1Cc1ccc2ccccc2c1
active: SR leukemia -55.6% | RPMI-8226 leukemia -43% | OVCAR-8 ovarian -10.7% | OVCAR-4 ovarian -3.18% | IGROV1 ovarian -20.3%
inactive: OVCAR-5 ovarian 54.9% | SK-OV-3 ovarian 19% | HS 578T breast 53.1% | NCI/ADR-RES ovarian 97.8%

CN1CCN(CCOc2ccc(-c3cnc4c(-c5ccc(F)cc5)cnn4c3)cc2)CC1
inactive: RPMI-8226 leukemia 27% | OVCAR-8 ovarian 58.1% | OVCAR-5 ovarian 83.4% | OVCAR-4 ovarian 49% | SK-OV-3 ovarian 93.1% | IGROV1 ovarian 48.2% | HS 578T breast 56.7% | NCI/ADR-RES ovarian 76.5%
active: SR leukemia 1.31%

CC(=O)OC[C@]12CC[C@@H]([C@@H](C)c3nnc(-c4ccncc4)o3)[C@@H]1[C@H]1CC[C@@H]3[C@@]4(C)CC[C@H](OC(C)=O)C(C)(C)[C@@H]4CC[C@@]3(C)[C@]1(C)CC2
inactive: SR leukemia 53.2% | RPMI-8226 leukemia 47.4% | OVCAR-8 ovarian 90.4% | OVCAR-5 ovarian 109% | OVCAR-4 ovarian 72.3% | SK-OV-3 ovarian 90.7% | IGROV1 ovarian 100% | HS 578T breast 92.1% | NCI/ADR-RES ovarian 90.6%
